The results in this text go back to PubChem BioAssay (NCI).

Common to all, as to test: NCI-60 one-dose screen, 48 h (100 = growth as untreated, 0 = no growth, -100 = all killed)
Conditions in all cases: 10 µM

For assay [1], the system named is SR leukemia.
Assay [2] relates to RPMI-8226 leukemia.
Assay [3] has as its system OVCAR-8 ovarian.
Assay [4] concerns OVCAR-5 ovarian.
For assay [5], the system named is OVCAR-4 ovarian.
The test system of assay [6] is SK-OV-3 ovarian.
Assay [7] deals with IGROV1 ovarian.
In assay [8] the test system is OVCAR-3 ovarian.
In assay [9] the test system is HS 578T breast.
Assay [10] concerns NCI/ADR-RES ovarian.
In assay [11] the test system is T-47D breast.
The test system of assay [12] is BT-549 breast.
The test system of assay [13] is MDA-MB-435 melanoma.
The test system of assay [14] is SW-620 colon.
Assay [15] relates to HCT-116 colon.
Assay [16] deals with HCC-2998 colon.
Assay [17] has as its system KM12 colon.
The subject of assay [18] is MCF7 breast.

About 83,000 compounds went through this panel and 20% of them were active in at least one assay; those are over-represented in the sample as a whole.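 Interpretation: 100, growth as untreated; towards 0, rising growth inhibition; 0, no net growth; 0 to -100, cell death. Compounds scoring below 10 were considered active.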 Unmarked numbers belong to inactive results. Active and inactive are the calls of the source.

Consider `COCCOC(=O)NC(=O)Nc1ccc(C(=O)c2ccc(Cl)cc2)cc1`, for which the growth is 22.2% in assay [1]; 19.2% in assay [2]; 40.4% in assay [3]; 90.7% in [4]; 56.9% in [5]; 27.2% in assay [6]. Besides, the growth in assay [7] was 51.3%; in assay [8] it was 6.85% (active); in [9], 32%; in assay [10], 18.9%; in assay [11] it was 16.5%; in [12], 37.8%. The growth in assay [13] is 6.97% (active); in assay [14] it was 30.4%; in assay [15], 30.5%; in assay [16] it was 47.3%; in assay [17] it was 29%.
With `CN(C)c1ccc2cc(-c3cc4c(oc3=O)-c3ccccc3OC4O)c(=O)oc2c1` (configuration not stated), the growth in [1] is -12.7% (active); in [2], -9.42% (active); in assay [3], 13.6%; in assay [4] it was -9.51% (active); in [5], 26%; in assay [6], 28.8%. For the same compound, the growth in [7] is -28.7% (active); in assay [8], -30% (active); in assay [9], -7.78% (active); in assay [10], 0.415% (active); in assay [11], -12.3% (active); in assay [12] it was -17.4% (active). Also, the growth in [13] is -23.8% (active); in assay [14], 17.1%; in assay [18], 18.7%; in assay [15] it was 12.8%; in assay [17] it was -37.7% (active).
On to `c1ccc(OCCC[P+](c2ccccc2)(c2ccccc2)c2ccccc2)cc1`, for which the growth in assay [1] was -21.2% (active); in [2], -27.6% (active); in [3], 7.15% (active); in assay [4] it was 29%; in [5] it was 8.32% (active); in [6], 19.6%. Besides, the growth was 10.5% in assay [7]; 7.59% (active) in assay [8]; 43.3% in assay [9]; 93.3% in assay [10]; 13.3% in assay [11]; 11% in [12]. Besides, the growth in assay [13] was 0.653% (active); in assay [14] it was 18.9%; in assay [15], 6.18% (active); in assay [16], 14.3%; in [17], 6.18% (active).
`O=C(COc1ccc(Cl)cc1Cl)Oc1coc(CSc2nc3ccccc3s2)cc1=O`: the growth in [1] was 98.6%; in [2] it was 87%; in assay [3], 21.3%; in assay [4] it was 116%; in assay [5], 99.1%; in assay [6] it was 102%. Further, the growth in assay [7] is 64.3%; in assay [8], 114%; in assay [9], -1.61% (active); in assay [10] it was 104%; in [11], 101%; in assay [12], 108%. Besides, the growth is 114% in assay [13]; 20.7% in assay [14]; 102% in [18]; 105% in [15]; 110% in assay [17].
As for `Cc1cc(=O)oc2cc(OCc3cn(CC(O)CO)nn3)ccc12` (configuration not stated), the growth is 97.9% in assay [1]; 92.9% in assay [2]; 103% in assay [3]; 113% in assay [4]; 116% in assay [5]; 100% in assay [6]. The growth in assay [7] is 107%; in assay [8], 117%; in assay [9] it was 27%; in assay [10], 105%; in assay [11], 86.8%; in [12] it was 97.5%. The growth is 116% in assay [13]; 74% in [14]; 109% in assay [18]; 98.8% in assay [15]; 111% in [17].
`CCN(CC)CCOC(=O)c1ccc(NC(=O)Nc2cccc(Cl)c2)cc1`: the growth in assay [1] was 96.5%; in [2], 103%; in assay [3], 97.6%; in [4], 105%; in [5], 107%; in assay [6], 102%. The growth in [7] is 105%; in assay [8], 97.6%; in assay [9], 100%; in assay [10] it was 97.5%; in assay [11], 87.1%; in [12] it was 92.9%. Further, the growth was 103% in assay [13]; 104% in assay [14]; 95% in [15]; 99.7% in [16]; 98% in assay [17].
Consider `Cc1ccc(C)c2c1sc1nc3n[nH]c(N)c3c(=N)n12`, for which the growth in assay [1] was 97.6%; in assay [2], 93.2%; in assay [3], 97.9%; in [4], 106%; in assay [5] it was 101%; in [6], 127%. For the same compound, the growth was 127% in assay [7]; 114% in [8]; 107% in assay [9]; 110% in [10]; 94.1% in assay [11]; 114% in assay [12]. Besides, the growth in assay [13] was 105%; in assay [14] it was 107%; in assay [15] it was 101%; in assay [16], 109%; in assay [17] it was 104%.
With `CCCCCC(=O)N1c2ccccc2NC2=C(C(=O)CC(c3ccc(OC)c(OC)c3)C2)C1c1ccc(C(F)(F)F)cc1` (configuration not stated), the growth in assay [1] was 51.8%; in assay [2], 21.6%; in assay [3], 47.1%; in [4], 103%; in [5] it was 41.8%; in [6] it was 83.6%. Besides, the growth in assay [7] was 63%; in assay [8], 33.1%; in [9], 78.7%; in assay [10], 58.7%; in assay [11] it was 36.9%; in [12], 75.9%. In addition, the growth was 62.4% in assay [13], 68.8% in assay [14], 39.3% in assay [15] and 81.2% in assay [16].
For `O=C(C=P(c1ccccc1)(c1ccccc1)c1ccccc1)c1ccc(Br)cc1`, the growth is 56.6% in [1]; 47.4% in assay [2]; 89.1% in assay [3]; 104% in assay [4]; 95.5% in assay [5]; 108% in assay [6]. Moreover, the growth in assay [7] is 91.4%; in assay [8] it was 64.5%; in [9], 107%; in [10], 79.9%; in assay [11], 87.9%; in assay [12] it was 107%. The growth is 106% in [13]; 80.7% in [14]; 92.4% in [18]; 67.8% in [15]; 83.4% in assay [17].
